Most compounds without a hit are left out; they make up all but 3.2% or so of the library.
ClpP mod: qHTS Assay for Activators of ClpP; ATP-dependent Clp protease proteolytic subunit (Bacillus subtilis (strain 168)), P80244; purified B. subtilis ClpP, FRET peptide cleavage, 20 min; 340,000 tested, 1.9% active; Potency, µM (doses to about 57.5 µM); active = well fitted falling curve with a large enough effect; inconclusive = small, poorly fitted or top-dose-only effect; inactive = no such curve, though single readings can be large or run the other way; also: the source files actives as falling curves though it sought activators and does not explain the sign; nearly all actives have a fitted effect of over 65% in size
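Purified B. subtilis ClpP, 10 microg/mL final in Tris/HCl pH8 with KCl, BSA, glycerol and Tween-20, cleaved an Abz/nitrotyrosine-quenched decapeptide. Fluorescence (ex 320, em 430) was read at 0 and 20 min at room temperature. Delta was normalized to 5.8 microM ADEP and DMSO/no-enzyme controls.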
GLP-1R inv ag: qHTS of GLP-1 Receptor Inverse Agonists (Inhibition Mode) | Glucagon-like peptide 1 receptor (Homo sapiens), P43220 | HEK293 GLP-1R CRE-luciferase, luminescence, 24 h; GLP-1R form is constitutively active | Potency, µM (top dose mostly 38.3 µM), hits mostly inhibitors | 410,000 tested, 1.6% active; also: nearly all actives have a fitted effect of over 55% in size
Target sequence (P43220 whole entry, looked up): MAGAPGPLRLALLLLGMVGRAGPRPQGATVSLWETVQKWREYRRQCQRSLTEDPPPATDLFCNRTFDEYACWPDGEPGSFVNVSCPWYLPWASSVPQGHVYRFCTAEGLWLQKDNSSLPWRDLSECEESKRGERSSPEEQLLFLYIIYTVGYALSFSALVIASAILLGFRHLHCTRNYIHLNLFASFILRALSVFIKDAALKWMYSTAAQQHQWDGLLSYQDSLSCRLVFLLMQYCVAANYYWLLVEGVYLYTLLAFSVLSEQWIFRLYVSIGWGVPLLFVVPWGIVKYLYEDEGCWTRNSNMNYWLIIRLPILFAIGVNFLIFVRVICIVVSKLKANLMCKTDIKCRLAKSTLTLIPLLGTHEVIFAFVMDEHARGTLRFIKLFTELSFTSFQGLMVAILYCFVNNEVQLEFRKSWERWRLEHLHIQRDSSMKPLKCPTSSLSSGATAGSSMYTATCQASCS
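Luminescence readout: a drop in cAMP-driven luciferase signal flags inverse agonism at a constitutively active GLP-1R stably expressed in HEK293. Compound exposure lasted 24 hr at 37 deg C, 5% CO2.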
GLP-1R agonist: qHTS of GLP-1 Receptor Agonists | Glucagon-like peptide 1 receptor (Homo sapiens), P43220 | 380,000 tested, 0.007% active | Potency, µM (highest dose often 45.6 µM), most hits filed as activators | HEK293 GLP-1R CRE-luciferase, luminescence, 4-6 h; cells express a hypersensitive GLP-1R form | AID 624172, 2012
HEK293 tox: qHTS of GLP-1 Receptor Inverse Agonists: Cytotox Screen; Potency, µM (highest dose often 38.3 µM), actives largely listed as inhibitors; HEK293 cAMP-luciferase reporter cells, luminescence, 24 h; 410,000 tested, 0.13% active;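 also: loss of luciferase light is scored as toxicity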
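Compound-treated cells are incubated 24 hr at 37 deg C under 5% CO2 after a 12 hour attachment period, then luciferase detection reagent is added and luminescence is measured following 12 min at room temperature; lowered signal indicates toxicity.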
Of the large screens only hits and unclear results are named; the others gave an inactive call. Unless noted, calls follow the shape of the dose curve; as a rule, active = well fitted curve in the direction sought with a large enough effect; inconclusive = small, poorly fitted or top-dose-only effect, or another doubt; inactive = no such curve, though single readings can be large; an effect the other way counts as inactive or inconclusive.

Cc1ccc(C(C)NC(=O)CSc2ccc(S(=O)(=O)N3CCOCC3)cn2)cc1C (centres undefined)	ClpP mod 25µM
O=c1c2c3c(sc2nnn1Cc1ccc(F)cc1)CCCC3	GLP-1R inv ag inconclusive (no result: GLP-1R agonist)
Cc1ccc(CNc2ncnc3c2cnn3-c2ccc(C)cc2C)cc1	GLP-1R inv ag inconclusive (no result: GLP-1R agonist)
CCOC(=O)c1[nH]c2ccccc2c1NC(=O)CN1CCCCC1	none
Cc1ccc(C2=NNC(c3ccc(Cl)cc3)=Nc3ccccc32)o1	GLP-1R inv ag 7.9µM
CCOC(=O)c1sc2nc[nH]c(=O)c2c1C	ClpP mod 32µM
CCc1cccc(C)c1Nc1c(-c2ccc(N3CCOCC3)cc2)nc2ncccn12	none (no result: GLP-1R agonist)
CC(=O)c1cccc(NC(=O)CN2C(=O)CN(C)C(=O)c3ccccc32)c1	none (no result: GLP-1R agonist)
CCc1nc(N)c(C#N)c(-c2ccc(F)cc2)c1C	ClpP mod 28.2µM
CC(NC(=O)c1ccccc1F)c1nnc(SCC(=O)N2CCN(c3ccccc3)CC2)n1C (centres undefined)	ClpP mod 25µM
CCOC(=O)c1ccc(NC(=O)c2cnn(-c3ccc(C)cc3C)c2C2CCN(C(=O)OC(C)(C)C)CC2)cc1	GLP-1R inv ag inconclusive (no result: GLP-1R agonist)
CC(Oc1ccc(Br)cc1)C(=O)Nc1ccc(S(=O)(=O)N(C)C2CCN(C)CC2)cc1 (centres undefined)	GLP-1R inv ag 2.8µM
Cc1ccc(NC(=O)c2ccc(S(=O)(=O)N3CCCCCC3)cc2)nc1	GLP-1R inv ag inconclusive
COc1cc2c(cc1NC(=O)COC(=O)c1ccc(C(C)(C)C)cc1)oc1ccccc12	none (no result: ClpP mod)
Cc1cc(Br)cn2c(Cc3cccc(Cl)c3)c(-c3cccc(Cl)c3)nc12	GLP-1R inv ag 10µM
Cc1ccccc1-n1c(SCc2csc(Nc3ccccc3)n2)nnc1-c1cccnc1	GLP-1R inv ag inconclusive
CCc1ccc(NC(=O)CN2C(=O)c3ccccc3Sc3ccc(C(=O)N4CCCC4)cc32)cc1	GLP-1R inv ag inconclusive (no result: GLP-1R agonist)
COc1ccc2sc(N(CCCN(C)C)C(=O)c3ccc(C(=O)c4ccccc4)cc3)nc2c1	GLP-1R inv ag 7.08µM, HEK293 tox inconclusive
Cc1ccn2c(NC(=O)C(C)(C)Oc3ccc(Cl)cc3)c(-c3cccs3)nc2c1	ClpP mod 32µM, GLP-1R inv ag inconclusive, HEK293 tox inconclusive
O=C(Nc1ncnc2nc[nH]c12)c1ccccc1	none (no result: GLP-1R inv ag, GLP-1R agonist, HEK293 tox)
COC(=O)c1[nH]c2cccc(OC)c2c1NC(=O)C(C)N1CCC(C)CC1 (centres undefined)	ClpP mod 31.6µM
O=C(NCc1nnnn1-c1ccc(Cl)cc1)c1ccc(Br)o1	ClpP mod 16µM
CCCCc1ccc(NC(=O)Nc2cccnc2)cc1	GLP-1R inv ag 7.1µM
Cc1cccc(NNC(=S)Nc2ccccc2)c1	GLP-1R inv ag 5.62µM, HEK293 tox inconclusive
CC(=O)c1ccc(N2CCN(C(=O)Nc3cn(CC(C)C)c(=O)c4ccccc34)CC2)cc1	ClpP mod inconclusive
CC(C)(C)c1ccc(OCCCC(=O)NNC(=O)c2ccccc2O)cc1	GLP-1R inv ag 12.6µM (no result: ClpP mod)
CCCCN(CC)CCCNC(=O)Cn1ncc2c3ccccc3n(Cc3ccccc3F)c2c1=O	none (no result: GLP-1R agonist)
Cc1ccc(C(=O)CSc2nnnn2C(C)C)c(C)c1	GLP-1R inv ag 4.47µM (no result: ClpP mod)
CCCSc1nnc2n(-c3ccc(OC)cc3)c(=O)c3c4c(sc3n12)COC(C(C)C)C4 (centres undefined)	none
Cc1cccc(-n2ncc3c(NC(C)C)ncnc32)c1	GLP-1R inv ag inconclusive
CC(=O)c1sc(NC(=O)CCS(=O)(=O)c2ccc(C)cc2)nc1C	GLP-1R inv ag inconclusive, HEK293 tox 10µM
CCOc1ccc(S(=O)(=O)N2CC(=O)Nc3ccccc32)cc1	ClpP mod 32µM
CCOC(=O)Nc1ccc2c(c1)N(CCCN(C)C)c1ccccc1CC2	ClpP mod inconclusive, GLP-1R inv ag 12.6µM
